According to PubChem BioAssay AID651640 (Broad Institute, 2012):
Where “and” joins values, the source holds several entries; their conditions need not be identical. Identical values can stand only once. Hit rate of the full screen: of about 350,000 compounds, about 6,000 (1.7%) were called active. Roughly 5% stayed inconclusive and do not appear here. No stated cut-off is given here; in the data, active means CPE inhibition above about 20% (passing the limit was not always enough); inconclusive means no clear call, values can overlap the other calls; tested in BHK-21 cells. The list comes from a sample in which actives are over-represented; it also holds similar structures and randomly drawn compounds. The source holds several records for some structures; these can differ, active in one and inactive in another.

assay: protection of cells from dengue 2 killing – plate reader, single concentration, primary screen (AID 651640); details: DENV2-infected cells, cytopathic effect rescue, at 9.99 µM, stronger effect = higher value;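 further: 0% = median of neutral control wells and 100% = median of positive control wells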

Q: For `C/C=C/c1ccc2c(c1)O[C@@H](CN(C)S(=O)(=O)c1ccc(F)cc1)[C@@H](C)CN([C@H](C)CO)S2(=O)=O`, which CPE inhibition is on record?
A: 1.09% (inactive)

Q: For `C[C@H]1CCCCO[C@H](CN(C)S(=O)(=O)c2ccc(F)cc2)[C@@H](C)CN([C@@H](C)CO)C(=O)c2cc(NS(=O)(=O)c3cn(C)cn3)ccc2O1`, which CPE inhibition is on record?
A: 12.6% (inactive)

Q: Which CPE inhibition does the source give for `Nc1[nH]c(C(=O)c2ccc(Br)cc2)c(-c2ccc3c(c2)OCO3)c1C(=O)NCCc1c[nH]c2ccccc12` here?
A: 9.1% (inactive)

Q: With `COc1ccccc1NC(=O)N[C@H]1CC[C@@H](CC(=O)N[C@@H](C)c2ccccc2)O[C@H]1CO` as the compound, how does the CPE inhibition read?
A: 3.47% (inactive)

Q: For `C[C@@H]1CCCCO[C@@H](CN(C)C(=O)NC2CCCCC2)[C@@H](C)CN([C@@H](C)CO)C(=O)c2cc(NC(=O)C3CCCCC3)ccc2O1`, which CPE inhibition is on record?
A: -1.85% (inactive)

Q: With `O=S(=O)(N[C@@H]1CC[C@@H](CCn2cc(-c3ccccn3)nn2)O[C@@H]1CO)c1cccc(Cl)c1` as the compound, how does the CPE inhibition read?
A: 14.3% (inactive)

Q: Which CPE inhibition does the source give for `Cc1noc(C)c1NC(=O)Nc1ccc2c(c1)C(=O)N([C@H](C)CO)C[C@H](C)[C@@H](CN(C)S(=O)(=O)c1cn(C)cn1)O2` here?
A: 8.16% (inactive) and 22.2% (active)

Q: For `Cc1ccc(S(=O)(=O)Nc2ccc3c(c2)C(=O)N([C@H](C)CO)C[C@@H](C)[C@H](CN(C)S(=O)(=O)c2ccc(C)cc2)OCCCC[C@@H](C)O3)cc1`, which CPE inhibition is on record?
A: 1.84% (inactive)

Q: For `C[C@@H]1CN([C@@H](C)CO)S(=O)(=O)c2ccc(C#CC(C)(C)O)cc2O[C@H]1CN(C)C(=O)CN(C)C`, which CPE inhibition is on record?
A: 14.1% (inactive)

Q: For `CCCC(=O)Nc1ccc2c(c1)OC[C@H](C)N(C(=O)CC)C[C@H](C)[C@@H](OC)CN(C)C2=O`, which CPE inhibition is on record?
A: 25.3% (active)

Q: Which CPE inhibition does the source give for `COC(=O)[C@]1(Cc2ccccc2)NC=C(C(=O)c2ccccc2)[C@@H]1c1cccc(OC)c1` here?
A: -11.9% (inactive)

Q: Which CPE inhibition does the source give for `Cc1cccc([C@H]2[C@@H]3C=CC[C@@H](C)[C@@H]3C(=O)N2Cc2ccccc2)c1` here?
A: -1.21% (inactive)

Q: Which CPE inhibition does the source give for `CCc1ccc(OC(C)C(=O)Nc2ccc(S(=O)(=O)Nc3cc(C)on3)cc2)cc1` (stereo unspecified) here?
A: 2.4% (inactive)

Q: Which CPE inhibition does the source give for `CO[C@@H]1CN(C)C(=O)c2ccc(NS(=O)(=O)c3c(C)noc3C)cc2OC[C@H](C)NC[C@@H]1C` here?
A: -11.3% (inactive)

Q: With `CN(C)C(=O)[C@@H]1[C@@H](CO)[C@@H]2Cn3c(cccc3=O)[C@H]1N2C(=O)c1ccc(F)cc1` as the compound, how does the CPE inhibition read?
A: 2.89% (inactive)

Q: With `O=C(NC1Cc2ccccc2C1)[C@H]1[C@H](CO)[C@H]2Cn3c(ccc(C4=CCCCC4)c3=O)[C@H]2N1CC1CC1` as the compound, how does the CPE inhibition read?
A: 39.5% (active)

Q: Which CPE inhibition does the source give for `N#Cc1ccc(-c2ccc(C3[C@H]4CNC[C@@H]3N4S(=O)(=O)c3ccccc3F)cc2)cc1` (stereo partly specified) here?
A: 6.8% (inactive)

Q: With `CN(C)CC(=O)N[C@@H]1C[C@@H]2O[C@H](CO)CC[C@@H]2O[C@@H]1CCc1ccc(C#Cc2ccccc2)cc1` as the compound, how does the CPE inhibition read?
A: 6.51% (inactive)

Q: With `C[C@H](O)C#Cc1ccc([C@@H]2[C@@H](CO)N3CCCCN(C(=O)c4ccncc4)C[C@@H]23)cc1` as the compound, how does the CPE inhibition read?
A: -16.7% (inactive)

Q: For `CCCCNc1c(-c2ccc(OC)c(Sc3ccc(OC)cc3)c2)nc2ccc(Cl)cn12`, which CPE inhibition is on record?
A: 30.7% (active)

Q: With `COc1ccccc1NC(=O)N[C@H]1C=C[C@H](CC(=O)N[C@@H](C)c2ccccc2)O[C@H]1CO` as the compound, how does the CPE inhibition read?
A: 4.39% (inactive)

Q: For `C[C@H]1CN([C@@H](C)CO)C(=O)c2cc(/C=C/c3ccccc3)cnc2O[C@H]1CN(C)Cc1cccc(C(=O)O)c1`, which CPE inhibition is on record?
A: -8.76% (inactive)

Q: With `CCNc1ccc(C(=O)OCC(=O)N2c3ccccc3NC(=O)C2(C)C)cc1[N+](=O)[O-]` as the compound, how does the CPE inhibition read?
A: -0.27% (inactive)

Q: With `C[C@H](CO)N1C[C@H](C)[C@H](CN(C)S(=O)(=O)c2cn(C)cn2)OCCCC[C@H](C)Oc2ccc(N(C)C)cc2C1=O` as the compound, how does the CPE inhibition read?
A: 1.23% (inactive)

Q: With `Cn1cnc(S(=O)(=O)N2C[C@@H]3N[C@H](C2)C3c2ccc(/C=C/c3ccccc3)cc2)c1` (stereo partly specified) as the compound, how does the CPE inhibition read?
A: 1.24% (inactive) and -2.99% (inactive)

Q: Which CPE inhibition does the source give for `Cc1noc(C)c1S(=O)(=O)N(C)C[C@@H]1OCCCC[C@@H](C)Oc2ccc(NC(=O)Nc3ccccc3)cc2C(=O)N([C@H](C)CO)C[C@@H]1C` here?
A: 3.34% (inactive)

Q: For `COc1ccccc1NC(=O)N1C[C@H]2[C@@H](c3ccccc31)[C@@H](CO)N2C(=O)C1CCCC1`, which CPE inhibition is on record?
A: -7.24% (inactive)

Q: For `Cc1ccc(S(=O)(=O)N(C)C[C@@H]2OCCCC[C@@H](C)Oc3ccc(NS(=O)(=O)c4ccccc4)cc3C(=O)N([C@H](C)CO)C[C@@H]2C)cc1`, which CPE inhibition is on record?
A: 0.648% (inactive)

Q: Which CPE inhibition does the source give for `CCC(=O)Nc1ccc2c(c1)OC[C@H](C)N(C(=O)c1ccccc1F)C[C@@H](C)[C@H](OC)CN(C)C2=O` here?
A: -6.62% (inactive)

Q: For `CC1(Cc2cccc(C#N)c2)C(=O)Nc2ccc(-c3cccc(C(F)(F)F)c3)cc21` (stereo unspecified), which CPE inhibition is on record?
A: 94.5% (active)

Q: Which CPE inhibition does the source give for `CCC(=O)N1CC2(C1)[C@H](c1ccccc1)[C@@H](CO)N2C(=O)c1ccccc1` here?
A: -0.875% (inactive)

Q: Which CPE inhibition does the source give for `C[C@@H]1CCCCO[C@@H](CN(C)S(=O)(=O)c2ccccc2)[C@@H](C)CN([C@@H](C)CO)C(=O)c2cc(NS(=O)(=O)c3cn(C)cn3)ccc2O1` here?
A: -3.06% (inactive)

Q: Which CPE inhibition does the source give for `CCC(=O)N1CC2(C1)CN(Cc1ccccc1Cl)[C@@H](CO)c1[nH]c3cc(OC)ccc3c12` here?
A: 1.97% (inactive)

Q: For `CCOC(=O)NNc1cc(C(F)(F)F)ccn1`, which CPE inhibition is on record?
A: -1.25% (inactive)

Q: With `CO[C@H]1CN(C)C(=O)c2ccc(NC(=O)c3nc4ccccc4s3)cc2OC[C@H](C)N(Cc2cccnc2)C[C@@H]1C` as the compound, how does the CPE inhibition read?
A: 3.73% (inactive)

Q: For `Cc1cc(C)cc(NC(=O)NC2CCN(CC(=O)Nc3cccc(Cl)c3C)CC2)c1`, which CPE inhibition is on record?
A: -4.01% (inactive)

Q: Which CPE inhibition does the source give for `C[C@H](CO)N1C[C@H](C)[C@@H](CN(C)S(=O)(=O)c2cccs2)OCc2ccccc2-c2ccccc2C1=O` here?
A: 0.48% (inactive)

Q: With `CNC[C@@H]1Oc2cc(C#CCC3CCCC3)ccc2S(=O)(=O)N([C@H](C)CO)C[C@H]1C` as the compound, how does the CPE inhibition read?
A: 18.9% (inactive)

Q: With `O=S(=O)(c1ccccc1)N1CC[C@@H]2[C@H]1c1cc(C#Cc3cccc(F)c3)ccc1N[C@@H]2CO` as the compound, how does the CPE inhibition read?
A: -8.72% (inactive)

Q: With `C[C@H](CO)N1C[C@H](C)[C@H](CN(C)Cc2ccncc2)Oc2ccc(NC(=O)Nc3ccc(F)cc3)cc2C1=O` as the compound, how does the CPE inhibition read?
A: -10.5% (inactive)

Q: Which CPE inhibition does the source give for `CC(C)C#Cc1ccc2c(c1)O[C@@H](CN(C)Cc1ccncc1)[C@@H](C)CN([C@@H](C)CO)S2(=O)=O` here?
A: -4.86% (inactive)

Q: For `CCCCc1nc2cc(C(=O)NCCc3cnn(C)c3)ccc2o1`, which CPE inhibition is on record?
A: 36% (active)

Q: Which CPE inhibition does the source give for `NC1=NC[C@@H](Cc2ccc(O)cc2)N1CC1CCCCC1` here?
A: 2.56% (inactive)

Q: With `O=C(N[C@H]1CC[C@@H](CCNS(=O)(=O)Cc2ccccc2)O[C@H]1CO)c1ccccc1F` as the compound, how does the CPE inhibition read?
A: 5.12% (inactive)

Q: With `CN1[C@@H]2c3ccc(-c4cccc(F)c4)c(=O)n3C[C@@H]2[C@@H](CO)[C@@H]1C(=O)NC1CCC1` as the compound, how does the CPE inhibition read?
A: -3.71% (inactive)

Q: Which CPE inhibition does the source give for `C=CCn1cc(-c2cccc(C(F)(F)F)c2)cc(C#N)c1=O` here?
A: -0.13% (inactive)

Q: With `COC(=O)C1[C@H]2SC(C)(C)C(C(=O)OC)N2C(=O)N1Cc1nc2ccccc2s1` (stereo partly specified) as the compound, how does the CPE inhibition read?
A: 38.1% (active)

Q: Which CPE inhibition does the source give for `C/C=C/c1ccc([C@H]2[C@@H](CO)N[C@@H]2CN(CC)C(=O)CN2CCOCC2)cc1` here?
A: -9.22% (inactive)

Q: With `Cc1ccc(S(=O)(=O)N2[C@@H](c3ccccc3F)C(C(=O)O)=CC[C@H]2c2ccc(Cl)cc2)cc1` as the compound, how does the CPE inhibition read?
A: -10.7% (inactive)

Q: Which CPE inhibition does the source give for `Cc1nccn1-c1ccc(NC(=O)[C@H]2O[C@@H](n3ccc(=O)[nH]c3=O)[C@H](O)[C@@H]2O)cc1` here?
A: 1.75% (inactive)

Q: For `CCOC(=O)C1CCN(Cc2c(C(=O)N3CCOCC3)nc3c(C)cccn23)CC1`, which CPE inhibition is on record?
A: 115% (active)

Q: Which CPE inhibition does the source give for `C[C@@H]1CN([C@H](C)CO)S(=O)(=O)c2ccc(-c3ccc(C(=O)N(C)C)cc3)cc2O[C@@H]1CN(C)C(=O)Nc1ccccc1F` here?
A: 2.86% (inactive)

Q: For `C[C@@H]1CCCCO[C@@H](CN(C)C(=O)CCCN(C)C)[C@H](C)CN([C@@H](C)CO)C(=O)c2cc(NC(=O)Nc3ccccc3)ccc2O1`, which CPE inhibition is on record?
A: -0.42% (inactive)

Q: Which CPE inhibition does the source give for `COc1ccc2c3c(n(C)c2c1)[C@@H](CO)N(C(C)=O)CC31CCN(C(=O)C2CC2)CC1` here?
A: -6.89% (inactive)

Q: Which CPE inhibition does the source give for `O=C(Nc1ccccc1)N[C@@H]1CC[C@H](CCn2cc(C3(O)CCCC3)nn2)O[C@@H]1CO` here?
A: -11.6% (inactive)

Q: For `O=S(=O)(Nc1ncnc2sccc12)c1cccc(F)c1`, which CPE inhibition is on record?
A: -1.13% (inactive)

Q: Which CPE inhibition does the source give for `CCN1C(=O)[C@H]2[C@@H](c3ccccc3)N[C@]3(CCCN(Cc4ccc(C)cc4)C3=O)[C@H]2C1=O` here?
A: -9.89% (inactive)

Q: For `CCCNC(=O)N1CC2(C1)CN(Cc1cccc(F)c1)[C@@H](CO)c1[nH]c3cc(OC)ccc3c12`, which CPE inhibition is on record?
A: 136% (active)

Q: For `CCC(=O)Nc1ccc2c(c1)OC[C@H](C)N(C(=O)c1ccncc1)C[C@H](C)[C@H](OC)CN(C)C2=O`, which CPE inhibition is on record?
A: -6.05% (inactive)

Q: With `COc1ccc(S(=O)(=O)N(C)C[C@@H]2Oc3ccc(NC(=O)Nc4c(C)noc4C)cc3C(=O)N([C@H](C)CO)C[C@@H]2C)cc1` as the compound, how does the CPE inhibition read?
A: -4.21% (inactive) and 6.91% (inactive)

Q: With `CCS(=O)(=O)N1CC2(CN(C(=O)c3ccc(F)cc3)[C@H](CO)c3c2c2ccc(OC)cc2n3C)C1` as the compound, how does the CPE inhibition read?
A: 21.9% (active)

Q: With `CCNC(=O)[C@H]1[C@H](CO)[C@H]2Cn3c(cccc3=O)[C@H]2N1C(=O)C1CCCC1` as the compound, how does the CPE inhibition read?
A: 3.43% (inactive)

Q: With `COC(=O)[C@@H]1[C@@H](CO)[C@@H]2Cn3c(ccc(C4=CCCC4)c3=O)[C@@H]2N1Cc1cncnc1` as the compound, how does the CPE inhibition read?
A: -0.488% (inactive)

Q: With `O=c1cc(-c2ccccc2)[nH]c2cc(F)ccc12` as the compound, how does the CPE inhibition read?
A: -7.41% (inactive)

Q: With `Cc1cc(C(=O)CCC(=O)NNC(=O)c2ccccc2O)c(C)s1` as the compound, how does the CPE inhibition read?
A: -2.6% (inactive)

Q: For `OC[C@H]1[C@@H](c2ccc(C#Cc3ccccc3F)cc2)[C@H]2CN(CC3CCOCC3)CCCCN21`, which CPE inhibition is on record?
A: -16.8% (inactive)
